mIDH1 inhibitor: qHTS for Inhibitors of mutant isocitrate dehydrogenase 1 (IDH1): qHTS; Isocitrate dehydrogenase [NADP] cytoplasmic (Homo sapiens), O75874; hit rate 0.093% among 390,000; Potency, µM (highest dose often 76.6 µM), usual class: inhibitors; AID 602179, 2012; IDH1-R132H enzyme, NADPH consumption, diaphorase/resazurin fluorescence; also: nearly all actives have a fitted effect of over 65% in size
Target sequence (O75874 whole entry R132H, stated change not applied): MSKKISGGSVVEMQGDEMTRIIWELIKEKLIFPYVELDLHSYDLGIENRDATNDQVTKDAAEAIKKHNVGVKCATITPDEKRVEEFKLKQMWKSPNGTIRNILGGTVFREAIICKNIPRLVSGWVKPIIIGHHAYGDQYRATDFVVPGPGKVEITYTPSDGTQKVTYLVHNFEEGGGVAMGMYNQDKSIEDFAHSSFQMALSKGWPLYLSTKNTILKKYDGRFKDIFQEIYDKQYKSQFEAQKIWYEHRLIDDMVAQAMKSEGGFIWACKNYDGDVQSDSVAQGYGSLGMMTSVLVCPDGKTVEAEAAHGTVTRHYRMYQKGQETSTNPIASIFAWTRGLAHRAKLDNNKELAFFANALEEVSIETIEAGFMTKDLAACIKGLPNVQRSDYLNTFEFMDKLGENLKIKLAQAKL
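IDH1-R132H (0.5 ug/mL dispensed) in pH 7.5 Tris buffer was preincubated 30 min with compound, then given a substrate mix of 0.016 mM NADPH and 2 mM alpha-KG for 80 min at room temperature; remaining NADPH was read by diaphorase/resazurin fluorescence.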
ELG1 DNA repair: qHTS screen for small molecules that inhibit ELG1-dependent DNA repair in human embryonic kidney (HEK293T) cells expressing luciferase-tagged ELG1. hit rate 2.3% among 330,000. AID 504467, 2011. HEK293T ELG1-luciferase reporter, luminescence, 16 h; DNA damage induced by 5-fluorouridine. Potency, µM (top dose mostly 46.1 µM), most hits filed as inhibitors; also: nearly all actives have a fitted effect of over 55% in size
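Cells (2,000 per well) received 5-fluorouridine plus test compound or DMSO and were incubated 16 hr at 37 °C, 5% CO2. Luciferase activity was read by luminescence 30 min after ONE-Glo addition; signal suppression marked inhibition of damage-induced ELG1 function.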
Nrf2 activator: qHTS of Nrf2 Activators; AREc32 ARE-luciferase reporter (MCF7-derived line), luminescence, 24 h; Potency, µM (titrated, usually from 46.1 µM), hits mostly activators; hit rate 0.31% among 410,000; also: nearly all actives have a fitted effect of over 65% in size
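AREc32 cells carrying an ARE-driven firefly luciferase, 1000 cells/well in OPTI-MEM with 5% FBS, dosed after overnight attachment and incubated 24 hr at 37 deg C. Steady-Glo luminescence read after 30 min at RT.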
Nrf2 inh: Nrf2 qHTS screen for inhibitors; A549 ARE-Fluc reporter, luciferase luminescence, 18-24 h; Potency, µM (series often up to 46 µM), most hits filed as inhibitors; hit rate 2.1% among 360,000; also: nearly all actives have a fitted effect of over 60% in size
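Nrf2 activity is the BugLite luminescence, read 15 min after reagent at room temperature, following CellTiter-Fluor cytotoxicity readout (30 min, 37C). Compound titrations were applied for 18-24 h to 5000 A549 ARE_Fluc cells/well in 5% FBS OPTI-MEM.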
A549 tox: Nrf2 qHTS screen for inhibitors: counterscreen for cytotoxicity; A549 ARE-Fluc cells, CellTiter-Fluor viability, 18-24 h; Potency, µM (top dose mostly 46 µM), hits mostly inhibitors; hit rate 0.16% among 390,000; AID 504648, 2011
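A549 ARE-Fluc cells in 5% FBS OPTI-MEM, 5000 cells/well, rested 2 h then exposed to compounds in concentration-response for 18-24 h at 37 °C. Viability by CellTiter-Fluor fluorescence (Ex 405/Em 525) after 30 min; luciferase luminescence (BugLite, 15 min, RT) read afterwards.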
Resorufin autofl: qHTS for Inhibitors of mutant isocitrate dehydrogenase 1 (IDH1): Cherrypicks Autofluorescence Interference; shares compounds with mIDH1 inhibitor; Resorufin detection reagent fluorescence interference, cell-free; inhibition of signal, % at 51.2 µM; 750 tested, under 10 active; AID 623980, 2012
WT IDH1 inh: qHTS for Inhibitors of mutant isocitrate dehydrogenase 1 (IDH1): Cherrypicks in WT IDH1; AID 623995, 2012; shares compounds with mIDH1 inhibitor; WT IDH1 enzyme, NADPH diaphorase/resazurin fluorescence; Potency, µM (doses to about 115 µM), actives largely listed as inhibitors; hit rate 9% among 750; also: nearly all actives have a fitted effect of over 55% in size
Target sequence (O75874 whole entry, looked up): as the sequence (O75874 whole entry R132H, stated change not applied) above, with H132R counted along it
IDH1 R132H conf: qHTS for Inhibitors of mutant isocitrate dehydrogenase 1 (IDH1): Confirmation of Cherrypicks | Potency, µM (titrated, usually from 76.6 µM), hits mostly inhibitors | shares compounds with mIDH1 inhibitor | hit rate 83% among 750 | IDH1 R132H enzyme, NADPH diaphorase/resazurin fluorescence | AID 624002, 2012; also: nearly all actives have a fitted effect of over 50% in size
Numbers stand for hits; i = inactive; ? = inconclusive; nt = not tested or not shown. Shown are actives, neighbours in structure and some others; about 3.8% of the full set was active somewhere. Calls follow the shape of the dose curve; as a rule, active = well fitted curve in the direction sought with a large enough effect; inconclusive = small, poorly fitted or top-dose-only effect, or another doubt; inactive = no such curve, though single readings can be large; an effect the other way counts as inactive or inconclusive.

SMILES	mIDH1 inhibitor	ELG1 DNA repair	Nrf2 activator	Nrf2 inh	A549 tox	Resorufin autofl	WT IDH1 inh	IDH1 R132H conf
O=C(O)c1ccc(Cl)c(S(=O)(=O)N(Cc2ccccc2)c2ccccc2Cl)c1	29µM	i	i	i	i	i	i	32µM
O=C(O)C1C2CCC(C2)C1C(=O)NCCc1ccccc1 (stereo not drawn)	i	i	i	i	i	nt	nt	nt
CNC(=O)/C(C#N)=C/c1c(N(Cc2ccccc2)Cc2ccccc2)nc2ccccn2c1=O	52µM	18µM	i	?	23µM	i	i	25µM
Cc1ccc(O)c(-c2n[nH]c3c2C(c2ccc(F)cc2)N(Cc2ccco2)C3=O)c1 (stereo not drawn)	39.8µM	nt	i	i	i	i	i	28.2µM
CCNC(=O)NC(=O)C(C)OC(=O)c1oc2ccccc2c1CSC1CCCCC1 (stereo not drawn)	?	i	i	i	i	i	i	32µM
CCOC(=O)N1CCN(C(=O)c2ccc(Cn3c(=S)[nH]c4cc(OCC)c(OCC)cc4c3=O)cc2)CC1	i	?	i	?	i	nt	nt	nt
CSC1=N/C(=C\c2cccnc2)C(=O)N1c1ccccc1	i	?	i	i	i	nt	nt	nt
Cc1cc(C)cc(N(CC(=O)NC2CCCCC2)C(=O)c2ccc(C)s2)c1	?	i	i	?	i	i	i	20µM
COC(=O)c1c(NC(=O)COC(=O)c2ccc(O)cc2)sc2c1CCCCC2	?	?	i	?	i	i	i	i
O=C(NCc1ccc2c(c1)CCN2C(=O)c1ccc(F)cc1)c1ccc(Br)o1	i	nt	i	nt	i	nt	nt	nt
CCOC(=O)N1CCC(N2CCCC(C(=O)c3cc(C)c(OC)c(C)c3)C2)CC1 (stereo not drawn)	i	?	i	i	i	nt	nt	nt
N#CC1=C(N)C2=CCCC[C@H]2[C@H](c2cccc(F)c2)C1(C#N)C#N	46µM	i	i	i	i	i	i	45µM
Cc1cc(C)c(-c2n[nH]c3c2C(c2ccccc2F)N(Cc2ccco2)C3=O)c(O)c1 (stereo not drawn)	?	nt	i	i	i	i	i	?
CC(=O)c1cccc(NCC(=O)c2ccc(C)c([N+](=O)[O-])c2)c1	16.5µM	i	i	i	i	i	i	39.8µM
CC(=O)Nc1nonc1-c1nnc(SCC(=O)Nc2cccc(F)c2)n1-c1ccccc1	i	nt	i	i	i	nt	nt	nt
Cc1nn(-c2ccccc2)c(Cl)c1CN(C(=O)CCl)c1ccc(Cl)cc1	52µM	?	i	i	i	i	i	28µM
O=S(=O)(c1ccc(NC(=S)N/N=C/c2cccc(Oc3ccccc3)c2)cc1)N1CCOCC1	?	i	i	i	i	i	i	?
Cc1cccc(NC(=O)C(CC(C)C)NC(=O)C2CCC(C)CC2)n1 (stereo not drawn)	?	i	i	?	i	nt	nt	nt
O=C(NCCN1CCOCC1)c1ccc(Cl)c(S(=O)(=O)N2CCCCC2)c1	i	i	i	i	i	nt	nt	nt
CC(=O)/C(N)=N/Nc1cccc(Cl)c1	i	i	i	i	i	nt	nt	nt
CCCCN(C)S(=O)(=O)c1cc(-c2nnc3c4ccccc4c(C)nn23)ccc1C	i	nt	i	nt	i	nt	nt	nt
CCOC(=O)c1c(C)n(C)c2ccc(OCC(O)CN(CC)CC)cc12 (stereo not drawn)	i	i	i	i	i	nt	nt	nt
Cc1ccc(-n2ncc3c(=O)[nH]c(SCC(=O)N4CCCc5ccccc54)nc32)cc1	?	?	i	i	i	i	i	28µM
Cc1ccc2c(CNCc3ccc(C)o3)c(C(=O)O)n(Cc3ccccc3C)c2c1	i	nt	i	i	i	nt	nt	nt
Cc1ccc(Nc2cc(C)c(C#N)c3nc4ccccc4n23)c(C)c1	40µM	nt	i	i	i	i	i	14µM
SMILES	mIDH1 inhibitor	ELG1 DNA repair	Nrf2 activator	Nrf2 inh	A549 tox	Resorufin autofl	WT IDH1 inh	IDH1 R132H conf
CCOC(=O)c1ccc(Nc2nc(C(=O)OCC)nc3ccccc23)cc1	i	?	i	?	i	nt	nt	nt
C=CS(=O)(=O)c1c2cc(OC)ccc2nc2ccc(OC)cc12	?	nt	?	i	i	i	28µM	10µM
COc1ccc(-n2c(-c3ccc(Cl)cc3Cl)n[nH]c2=S)c(OC)c1	46µM	i	i	i	i	i	i	i
COc1ccc(-c2n[nH]c3c2C(c2ccc(Cl)cc2Cl)NC3=O)cc1 (stereo not drawn)	?	nt	i	?	i	i	i	39.8µM
O=c1[nH]c(/C=C/c2cccc([N+](=O)[O-])c2)c([N+](=O)[O-])c(=O)[nH]1	45µM	i	i	i	i	i	i	32µM
COc1cc2c3c(c1)C1(C(=O)N3C(C)(C)C=C2C)C(C#N)=C(N)Oc2cc(O)ccc21 (stereo not drawn)	29µM	nt	i	i	i	i	i	16µM
COc1ccc(NC(=O)COc2ccccc2C)cc1S(=O)(=O)N1CCCCC1	i	?	i	?	i	nt	nt	nt
COc1ccc2c(C(=O)c3ccc(C)cc3)n(Cc3ccc(C(N)=O)cc3)[n+]([O-])c2c1	?	?	i	i	i	i	i	16µM
CCN(CC)c1ccc(/C=N/NC(=O)Cc2nnc(NC(=O)Nc3ccccc3)s2)cc1	4.1µM	i	i	i	i	i	i	6.3µM
COc1ccc(CCNCC(O)Cn2c3ccccc3c3ccccc32)cc1OC (stereo not drawn)	i	i	i	?	i	nt	nt	nt
CCC(C)NC(=O)c1c(N)n(/N=C/c2ccccn2)c2nc3ccccc3nc12 (stereo not drawn)	i	?	i	?	?	nt	nt	nt
CC(=O)C1=C(c2ccc(Cl)c(Cl)c2)N(C(C)=O)n2cnnc2S1	45µM	nt	i	nt	?	i	i	20µM
Cc1ccc(S(=O)(=O)NC(=O)C2(C)CCN2C(=O)c2ccc(C(F)(F)F)nc2C)cc1 (stereo not drawn)	nt	nt	i	nt	nt	nt	nt	nt
COc1ccccc1CNC(=O)c1cccc(S(=O)(=O)N2CCN(c3ccc(F)cc3)CC2)c1	i	?	i	?	i	nt	nt	nt
Oc1ccccc1C1C=C(c2ccc3c(c2)OCO3)NC(c2c(F)cccc2Cl)N1 (stereo not drawn)	nt	nt	nt	i	i	nt	nt	nt
CCOc1ccc(-c2cc(C(=O)NCCc3ccccc3)c3c(-c4ccc(C)cc4)[nH]nc3n2)cc1	i	nt	i	?	i	nt	nt	nt
CCc1ccc(N2CC(C(=O)Nc3ccc(S(=O)(=O)NCC4CCCO4)cc3)CC2=O)cc1 (stereo not drawn)	i	i	i	i	i	nt	nt	nt
